sEH inh: blocks human soluble epoxide hydrolase activity; P34913; recombinant human sEH enzymatic activity assay; inhibition, % at 2 µM; hit rate 0.34% among 91,000; AID 707; in the data active = inhibition above about 80%
CYP2C19 act: cytochrome P450 2C19 (human) activation. AID 1025. 96,000 tested, under 10 active. activation factor at 5 µM. recombinant CYP2C19, luciferin-H EGE luminescence; active compounds read high; 0 = fully inhibited enzyme, 1 = untreated enzyme;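 active = activation factor of at least 2 at 5 µM in the primary screen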;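 also: 0 = wells with 2.5 mM tranylcypromine and 1 = vehicle-only wells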
Target sequence (P33261 whole entry, looked up): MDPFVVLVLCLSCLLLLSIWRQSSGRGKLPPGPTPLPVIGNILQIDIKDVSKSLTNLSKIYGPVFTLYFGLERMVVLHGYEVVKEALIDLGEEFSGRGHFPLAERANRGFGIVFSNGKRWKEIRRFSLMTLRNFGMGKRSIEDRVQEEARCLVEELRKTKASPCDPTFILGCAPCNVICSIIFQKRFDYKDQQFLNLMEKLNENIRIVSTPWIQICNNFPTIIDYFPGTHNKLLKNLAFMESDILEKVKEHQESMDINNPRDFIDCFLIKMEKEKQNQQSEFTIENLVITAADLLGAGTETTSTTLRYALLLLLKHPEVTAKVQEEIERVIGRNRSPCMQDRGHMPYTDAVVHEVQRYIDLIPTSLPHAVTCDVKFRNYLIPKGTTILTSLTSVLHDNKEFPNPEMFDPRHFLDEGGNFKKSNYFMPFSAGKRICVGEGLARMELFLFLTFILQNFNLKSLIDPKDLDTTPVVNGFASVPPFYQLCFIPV
CYP2C9 activ: activators of human CYP2C9. recombinant CYP2C9, luciferin-H conversion, luminescence; active compounds read high; factor 1 = untreated enzyme, 0 = blocked. activation factor at 5 µM. hit rate 1.4% among 96,000;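 active = activation factor of 2 or more for CYP2C9 at a 5 µM dose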;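 also: 0 = sulfaphenazole-blocked wells and 1 = vehicle-only wells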
CYP2C19 inh: blocks human cytochrome P450 2C19; P33261; CYP2C19 Supersomes, luciferin-H EGE luminescence, 30 min; inhibition, % at 5 µM; hit rate 21% among 96,000; AID 778;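 active = CYP2C19 inhibition above a set limit at 5 µM in the primary screen, cut at about 50% in these data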;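 also: plate controls were negative control wells for no effect and 2.5 mM tranylcypromine positive control for full effect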
CYP2C9 inh: human CYP2C9 inhibition. P11712. CYP2C9 Supersomes, luciferin-H conversion, luminescence. inhibition, % at 5 µM. hit rate 20% among 96,000;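 active = blocking of liver enzyme CYP2C9 beyond about 50% at 5 µM, limit read from the data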
sEH act: increases human soluble epoxide hydrolase activity; P34913; purified human sEH enzymatic activity, activator screen; activation, % at 2 µM; hit rate 0.04% among 91,000; AID 717; in the data active = activation above about 37%
Numbers without * were called inactive; / = not tested or not shown. Hits are enriched below; roughly 27% of the tested compounds scored in any of these assays.

SMILES | sEH inh | CYP2C19 act | CYP2C9 activ | CYP2C19 inh | CYP2C9 inh | sEH act
COc1ccc(S(=O)(=O)O/N=C2\CCSc3ccc(C)cc32)cc1 | 2 | 0.4 | 0.8 | 56* | 15 | -4
Cc1nn2c3ccccc3nc2n(Cc2ccccc2)c1=O | -3 | / | / | / | / | 7
O=C(O)CCC(=O)Nc1ccc(Cc2ccc(NC(=O)CCC(=O)O)cc2)cc1 | 0 | 1 | 1 | 5 | 4 | 1
N#Cc1c(N2CCN(C(=O)c3ccco3)CC2)nc(-c2ccccc2)c2c1CCCC2 | -6 | 0.1 | 0.1 | 88* | 86* | 5
C=CCN(C(=O)CNC(=O)c1ccco1)C(C(=O)NC1CCCCC1)c1ccccc1F (centres undefined) | / | 0.7 | 0.7 | 35 | 30 | /
CCCOc1ccccc1N/C(=N/c1nc(C)cc(C)n1)NC(=O)COc1ccc(OC)cc1 | 16 | 0.1 | 0.1 | 90* | 92* | -17
COCCn1c(SCCN2CCCCC2)nc2ccccc2c1=O | -4 | 0.7 | 1 | 31 | 5 | 4
CCCOc1ccccc1N/C(=N\S(=O)(=O)c1ccc(C)cc1)Nc1nc(C)cc(C)n1 | -1 | / | / | / | / | 4
CNC(=S)NNC(=O)Cc1ccc(OC)c(OC)c1 | -6 | 1.2 | 1.2 | -20 | -20 | 6
C=CCn1c(COc2ccc(Cl)cc2)nnc1SCC(=O)N/N=C/c1cccc(O)c1 | 11 | 0.9 | 0.7 | 10 | 29 | -11
CN(C)CCn1c(=O)n(Cc2ccco2)c(=O)c2c3c(sc21)CCCCC3 | -5 | 0.9 | 0.8 | 6 | 16 | 5
CCN1CC2=C(OC(N)=C(C#N)C2c2ccccc2)/C(=C\c2ccccc2)C1 (centres undefined) | 3 | 0.1 | 0.3 | 91* | 66* | 1
CCN(C(=O)c1cccc(F)c1)c1ccccc1C | -5 | 0.2 | 0.4 | 83* | 61* | 8
Clc1nc2sccn2c1/C=N/n1cnc2ccccc21 | / | 0.7 | 0.8 | 25 | 21 | /
CN1CCN(C(=O)C2CC(c3c(F)cccc3Cl)=NO2)CC1 (centres undefined) | 1 | 0.9 | 2.8* | 6 | -185 | -3
CC(=O)/C(=C\Nc1ccc(OCc2ccccc2)cc1)c1ccccc1 | -1 | 1 | 0.2 | -1 | 85* | 3
COc1ccc(N2CCN(C(=O)Cc3ncc(C(F)(F)F)cc3Cl)CC2)cc1 | -3 | 0.9 | 1.3 | 6 | -26 | 2
Cc1cc(-c2ccccc2)nc(N2CCC(C(=O)NCc3ccccc3Cl)CC2)n1 | 82* | / | / | / | / | -82
Cc1ccc(C(=O)Nc2ncc3c(n2)CC(c2ccco2)CC3=O)cc1 (centres undefined) | 11 | 0.9 | 0.9 | 13 | 7 | -11
c1ccc(N2CCN(c3ccccc3)C2c2cccs2)cc1 | 6 | 0.5 | 1.1 | 52* | -7 | -8
COc1ccc(CC(=O)NCCN2CCCC2)cc1 | 7 | 1 | 0.9 | 2 | 5 | -4
CCOc1ccccc1C1C(C(=O)Nc2ccc(OC)cc2)=C(C)Nc2nc(CCCO)nn21 (centres undefined) | -7 | / | / | / | / | 7
Cn1c(CN2CCN(c3cccc(Cl)c3)CC2)nc2ccccc21 | -3 | / | / | / | / | 9
CCN1N=C(c2ccccc2)Cn2c1nc1ccccc12 | 0 | 0.4 | 0.3 | 58* | 69* | -6
CNC(=S)N/N=C(\C)c1ccc(-n2ccnc2)cc1 | -6 | 0 | 0 | 99* | 100* | 6
SMILES | sEH inh | CYP2C19 act | CYP2C9 activ | CYP2C19 inh | CYP2C9 inh | sEH act
N#CC12CCCCC1CC1CCCCC1(C#N)N2Cc1cccnc1 (centres undefined) | / | 0.9 | 1 | 11 | 5 | /
CCn1c(SCc2nc3ccccc3c(=O)[nH]2)nnc1-c1ccncc1 | 1 | 0.1 | 0.6 | 94* | 37 | -2
CCOC(=O)Cn1cnc2sc3c(c2c1=O)CCC3 | 1 | 0.7 | 0.9 | 26 | 8 | 3
CCOc1ccc(S(=O)(=O)Nc2cccc(Cl)c2)cc1 | 2 | / | / | / | / | -5
CCCCOc1ccc(NC2=NC3(CCCC3)N=C(N)N2)cc1 | -3 | 1.1 | 1.2 | -6 | -16 | 7
CNc1nc(OCC(F)(F)F)nc(N2CCN(C34CC5CC(CC(C5)C3)C4)CC2)n1 | -13 | / | / | / | / | 16
CC(C)Cc1nnc(NC(=O)c2cc(-c3ccccc3)nc3ccccc23)s1 | -3 | 0.6 | 0.7 | 44 | 32 | 2
CC1CCN(S(=O)(=O)c2ccc(NC(=O)CCN3C(=O)c4ccccc4C3=O)cc2)CC1 | -19 | 0.4 | 0.1 | 62* | 94* | 17
CCc1[nH]nc2c1C(c1ccncc1)C(C#N)=C(N)O2 (centres undefined) | 1 | 0.4 | 0.3 | 59* | 69* | -2
CCOc1ccc(C(=O)Nn2cnnc2)cc1 | / | 0.3 | 0.2 | 74* | 76* | /
Cc1ccc(-c2nnc(N(C)C(=O)c3cccnc3)s2)cc1 | -12 | 0.3 | 0.1 | 67* | 86* | 15
Cc1cccc2c(=O)cc(C)n(CC(=O)N3CCOCC3)c12 | 0 | 0.7 | 1 | 32 | 1 | 2
Cc1ccnc2c(N3C(=O)C4C5C=CC(C5)C4C3=O)cccc12 (centres undefined) | -2 | 1.2 | 1.2 | -16 | -23 | 0
Cc1nn(Cc2ccccc2)c(C)c1NC(=O)c1noc2c1CCc1ccccc1-2 | -10 | 0.6 | 0.4 | 38 | 61* | 8
CCC(=O)Nc1nnc(SCc2ccc(F)cc2)s1 | 10 | / | / | / | / | -7
COc1ccc(OC(C)C(=O)N2CCC(C)CC2)cc1 (centres undefined) | -8 | 0.8 | 1 | 16 | 0 | 5
CCCS(=O)(=O)N1CCC(C(=O)NCCN2CCC(Cc3ccccc3)CC2)CC1 | / | 0.7 | 0.9 | 32 | 11 | /
Cc1cc(C)n2nc(SCc3nnc(SCc4ccccc4C)s3)nc2n1 | -7 | 0.2 | 1 | 77* | 0 | 9
O=C(CSc1ncc(-c2ccccc2)n1C1CCCC1)N1CCc2ccccc21 | -3 | 0.3 | 0.5 | 65* | 51* | 3
CN(C)CCNC(=O)C(C(=O)c1ccc(F)cc1)n1ccccc1=O (centres undefined) | -1 | 0.9 | 0.9 | 11 | 8 | 1
CCCC(=O)N=C1SC2CS(=O)(=O)CC2N1c1ccc(C(C)=O)cc1 (centres undefined) | 16 | 0.9 | 0.6 | 7 | 42 | -16
CC1(C)CC(n2c(NCCO)nc3c(c2=O)C2(CCCC2)Cc2ccccc2-3)CCO1 (centres undefined) | / | 0.2 | 0.2 | 84* | 84* | /
CCCCNC(=O)c1cc(-c2ccc(OC)c(OC)c2)on1 | -4 | 0.9 | 1.2 | 11 | -16 | 6
CCc1nn(C(C)C(=O)NCCc2ccc(OC)c(OC)c2)c(=O)c2cc3occc3n12 (centres undefined) | / | 1 | 0.8 | 3 | 17 | /
Cc1nc2ccc(NC(=O)c3cccs3)cc2c(=O)n1Cc1ccc(Cl)cc1 | 0 | 0.2 | 0.3 | 79* | 68* | 0
Cc1ccc(N(C)S(=O)(=O)c2ccc(C)cc2)cc1 | 4 | 0.1 | 0.5 | 90* | 51* | -5
Cc1cc(C(=O)N2CCN(Cc3ccccc3)CC2)on1 | / | 0 | 0.9 | 95* | 10 | /

Source: PubChem (several laboratories)
